GAA850 FXN act = increases GAA850 frataxin promoter reporter activity; HEK293 lucGAA850 FXN promoter luciferase reporter, 24 h; percent of 10 µM SAHA response; activation, % at 6 µM; 360,000 compounds, 0.56% hits; AID 540364;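 active = activation above the average of all compounds screened plus 3 SD, cutoff fixed separately per campaign, cut at about 7.5% in these data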
esBAF inh = SWI/SNF esBAF complex inhibition. mouse ES cells, Bmi1-luciferase knock-in reporter, 24 h; 100% = twice the neutral-well signal. 350,000 compounds, 2% hits. reporter increase, % at 12.5 µM; in the data active = activation above about 40%; inconclusive = no clear call, values can overlap the other calls;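 note: a rise in the Bmi1 reporter signal indicates esBAF inhibition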
MITF TRPM1 HTS = activators of MITF-driven TRPM1 promoter activity in SK-MEL-5 cells | 300,000 compounds, 0.75% hits | SK-MEL-5 TRPM1-promoter luciferase, 24 h; % of positive control, neutral wells = 0 | activation, % at 12.5 µM;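 active = mean activation of at least 80% with every replicate also reaching 80%; inconclusive = mean reaches 80% but some replicate falls short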
Wnt bcat act = activators of Wnt/beta-catenin signaling | Wnt/beta-catenin reporter cell assay, activator, plate reader | activation, % at 9.35 µM | 300,000 compounds, 1.2% hits | AID 743398; in the data active = activation above about 30%, passing the limit was not always enough; inconclusive = no clear call, values can overlap the other calls
A number is an active result. Most compounds without a hit are left out; they make up all but 2.8% or so of the library.

What do the screens show for `CN(C)c1ccc(/C=N\NC(=O)c2cccc3cc[nH]c23)cc1`?
GAA850 FXN act: inactive; esBAF inh: 54; Wnt bcat act: inactive

Results for COC(=O)CCC(=O)c1oc2ccc(OC)cc2c1N ?
GAA850 FXN act: inactive; esBAF inh: inactive; MITF TRPM1 HTS: 109

What do the screens show for `C[n+]1c(/C=C/c2ccc(O)cc2)ccc2ccccc21`?
GAA850 FXN act: inactive; esBAF inh: 62.1; MITF TRPM1 HTS: inactive; Wnt bcat act: inactive

How did C[C@H](CO)N1C[C@H](C)[C@@H](CN(C)CC2CCCCC2)Oc2ccc(NC(=O)Cc3ccccc3)cc2CC1=O do in these assays?
esBAF inh: inactive

Results for O=C(C[C@@H]1CC[C@H](NC(=O)c2ccc3c(c2)OCO3)[C@H](CO)O1)NCc1ccc(Cl)cc1 ?
esBAF inh: inactive

How did C[C@H]1CN([C@@H](C)CO)C(=O)c2cccc(NC(=O)C3CCCCC3)c2O[C@H]1CN(C)S(=O)(=O)c1ccc(Cl)cc1 do in these assays?
esBAF inh: inactive

How did O=C(C[C@H]1C[C@H]2c3cc(NC(=O)Nc4ccc(C(F)(F)F)cc4)ccc3O[C@H]2[C@H](CO)O1)NCC1CC1 do in these assays?
esBAF inh: inactive

Results for Nn1c(COc2ccc(Cl)cc2)nc2ccccc2c1=O ?
GAA850 FXN act: inactive; esBAF inh: inconclusive; MITF TRPM1 HTS: 98.8; Wnt bcat act: inactive

What do the screens show for `O=C(Nc1ccccc1)C1=C[C@@H](C2CC2)C[C@@H](OCc2ccc(CO)cc2)O1`?
GAA850 FXN act: inactive; esBAF inh: 60; MITF TRPM1 HTS: inactive; Wnt bcat act: inconclusive

How did C[C@H](CO)N1C[C@H](C)[C@H](CN(C)Cc2ccccc2)OCCCC[C@H](C)Oc2ccc(NC(=O)CCCN(C)C)cc2C1=O do in these assays?
esBAF inh: inactive

How did O=c1[nH]cccc1-c1nc2ccccc2[nH]1 do in these assays?
GAA850 FXN act: inactive; esBAF inh: inactive; MITF TRPM1 HTS: inactive; Wnt bcat act: inactive

How did COc1ccc(C)cc1-n1nnnc1SCc1nc2ccccc2s1 do in these assays?
GAA850 FXN act: inactive; esBAF inh: 57; Wnt bcat act: inactive

What do the screens show for `COc1ccc(-c2coc3cc(O)c(OC)cc3c2=O)cc1`?
GAA850 FXN act: inactive; esBAF inh: inactive; MITF TRPM1 HTS: inactive; Wnt bcat act: inactive

How did CC(=O)Nc1ccc(C(=O)N/N=C/c2ccc(F)cc2)cc1 do in these assays?
GAA850 FXN act: inactive; MITF TRPM1 HTS: inactive; Wnt bcat act: inactive

How did Cc1cccc(NC(=O)Nc2ccc3c(c2)C(=O)N(C)[C@H]2CC[C@H](CC(=O)O)O[C@H]2CO3)c1 do in these assays?
esBAF inh: inactive

What do the screens show for `Cc1cc(C[n+]2cc(Br)ccc2N)c2ncccc2c1`?
GAA850 FXN act: inactive; MITF TRPM1 HTS: inactive; Wnt bcat act: 41

Results for O=C(Cc1ccncc1)NCC[C@@H]1CC[C@H](NC(=O)C2CC2)[C@H](CO)O1 ?
esBAF inh: inactive

How did COc1ccccc1C(=O)Nc1ccc2nc3n(c(=O)c2c1)CCCC3 do in these assays?
GAA850 FXN act: inactive; esBAF inh: inactive; MITF TRPM1 HTS: inactive; Wnt bcat act: inactive

What do the screens show for `CCC(CC)c1nnc(NC(=O)C2COc3ccccc3O2)s1` (stereo unspecified)?
GAA850 FXN act: inactive; esBAF inh: inactive; MITF TRPM1 HTS: inactive

What do the screens show for `CCOC(=O)C1(C)C=C(Nc2cccc(OC)c2)C(=O)N1c1ccccc1` (stereo unspecified)?
GAA850 FXN act: inactive; Wnt bcat act: 43

How did CCc1cc(C(=O)c2ccc(OC)cc2)c(N)s1 do in these assays?
GAA850 FXN act: inactive; esBAF inh: inactive; Wnt bcat act: 39

Results for Cc1ccc(S(=O)(=O)N(Cc2cc3cc4c(cc3[nH]c2=O)OCCO4)CC2CCCO2)cc1 (stereo unspecified) ?
GAA850 FXN act: inactive; esBAF inh: inactive; MITF TRPM1 HTS: inactive; Wnt bcat act: inactive

Results for O=C(Nc1ccccc1)c1ccc(-c2ccccc2Cl)o1 ?
GAA850 FXN act: inactive; esBAF inh: 53.3; MITF TRPM1 HTS: 89.3; Wnt bcat act: inactive

What do the screens show for `Fc1ccc2cc(-c3ccccc3)ncc2c1`?
GAA850 FXN act: inactive; esBAF inh: 61; MITF TRPM1 HTS: 92; Wnt bcat act: 33

How did CCc1ccc(NC(=O)C2C3/C=C\CCCCC32)cc1 (stereo unspecified) do in these assays?
GAA850 FXN act: inactive; esBAF inh: 60.8; MITF TRPM1 HTS: 94.1

What do the screens show for `Brc1ccc(OCc2cn3ccccc3n2)cc1`?
GAA850 FXN act: inactive; MITF TRPM1 HTS: 92.9; Wnt bcat act: inactive

How did CC(=O)Nc1ccc(N/C=C/C(=O)c2ccc(Cl)cc2)cc1 do in these assays?
GAA850 FXN act: inactive; esBAF inh: 59; Wnt bcat act: inactive

What do the screens show for `Cc1cccc(NC(=O)Nc2ccc3c(c2)C(=O)N(C)[C@@H]2CC[C@H](CC(=O)O)O[C@@H]2CO3)c1`?
esBAF inh: inactive

What do the screens show for `Cn1ccnc1SCC(=O)c1cccc(C(F)(F)F)c1`?
GAA850 FXN act: inactive; esBAF inh: inactive; MITF TRPM1 HTS: 88.6; Wnt bcat act: inactive

What do the screens show for `N#C[C@@H]1[C@@H](c2ccc(C#Cc3cccc(F)c3)cc2)[C@@H](CO)N1C(=O)C1CCCC1`?
esBAF inh: 49.7

How did Cc1ccc(C(=O)n2nc(-c3cccnc3)nc2N)cc1 do in these assays?
GAA850 FXN act: inactive; MITF TRPM1 HTS: inactive

Results for Nc1nnc(/C=C/c2ccccc2Cl)s1 ?
GAA850 FXN act: inactive; Wnt bcat act: 55

How did COc1ccc(-c2sc3ccc(N4CCOCC4)cc3c2-c2ccc(O)cc2)cc1 do in these assays?
GAA850 FXN act: inactive; esBAF inh: inactive; MITF TRPM1 HTS: inactive; Wnt bcat act: inactive

How did CN(C)C(=O)c1ccc(-c2ccc3c(c2)[C@@H]2[C@@H](CCN2C(=O)C2CC2)[C@H](CO)N3C)cc1 do in these assays?
esBAF inh: inactive

What do the screens show for `Cc1nnc(NC(=O)C2COc3ccccc3O2)s1` (stereo unspecified)?
GAA850 FXN act: inactive; esBAF inh: 46.2

What do the screens show for `Cc1ccc(C(=O)NNC(=O)c2cccc(C)c2)cc1`?
GAA850 FXN act: inactive; esBAF inh: 41; MITF TRPM1 HTS: inactive

Results for Cc1cccc(-n2ncc3c(N4CCC5(CC4)OCCO5)ncnc32)c1 ?
GAA850 FXN act: inactive; esBAF inh: 53.7; MITF TRPM1 HTS: inactive; Wnt bcat act: inactive

How did O=C(Nc1ccc2c(c1)oc1ccccc12)N1CCOCC1 do in these assays?
GAA850 FXN act: inactive; esBAF inh: 60; MITF TRPM1 HTS: inactive

How did CC(=O)CC1(O)C(=O)N(Cc2ccccc2)c2ccccc21 (stereo unspecified) do in these assays?
GAA850 FXN act: inactive; esBAF inh: inactive; MITF TRPM1 HTS: inactive; Wnt bcat act: 43

Results for CC(C)(C)NC(=O)Nc1ccc2nccnc2c1 ?
GAA850 FXN act: inactive; esBAF inh: 51.6; MITF TRPM1 HTS: inactive

Results for CCCNC(=O)C[C@@H]1CC[C@H]2[C@H](COc3ccc(NC(=O)c4ccc(C(F)(F)F)cc4)cc3C(=O)N2C)O1 ?
esBAF inh: inactive

What do the screens show for `COc1ccc(NC(=O)Cc2ccccc2)cc1`?
GAA850 FXN act: inactive; esBAF inh: 57; MITF TRPM1 HTS: inactive; Wnt bcat act: 36

What do the screens show for `CCC(=O)Nc1ccc2c(c1)OC[C@@H](C)N(C(=O)CN(C)C)C[C@H](C)[C@H](OC)CN(C)C2=O`?
esBAF inh: inactive
